According to PubChem BioAssay (NCI):
Compounds without any hit were thinned out: in the full panel of roughly 79,000, 15% have a hit. Values without a mark were called inactive. Activity calls are given as the source filed them. No stated cut-off is given here; in the data, active means growth inhibition above about 70%; inactive means the rest.

Assay: NCI Yeast Anticancer Drug Screen. Data for the mec2-1 strain (AID 157)
Conditions: S. cerevisiae mec2-1 strain, at 33.0 µM, stronger effect = higher value
In short: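 Each compound was tested on mec2-1 yeast, a strain altered in DNA damage repair or cell cycle control. Growth inhibition is reported relative to vehicle.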

Q: Which growth inhibition does the source give for `CCOP(=O)(OCC)C(Cc1ccccc1)N=C(c1ccccc1)c1ccccc1` (centres undefined) here?
A: 97% (active)

Q: For `CCc1ncnc2cc(OCC3CO3)c(OC)cc12` (centres undefined), which growth inhibition is on record?
A: 75% (active)

Q: For `CCOC(=O)[C@H]1Nc2ccccc2C2c3ccccc3CC21` (some centres undefined), which growth inhibition is on record?
A: 53%

Q: With `O=CNc1ccc2c(c1)C(=O)c1ccccc1-2` as the molecule, how does the growth inhibition read?
A: 36%

Q: With `CCOc1ccc2c(c1)c(CC(=O)O)cn2C` as the molecule, how does the growth inhibition read?
A: 27%

Q: Which growth inhibition does the source give for `OC1CSCCCSCCSCCCSC1` here?
A: 4%

Q: Which growth inhibition does the source give for `N#Cc1c(N)[nH]c2ccc(Sc3ccccc3)cc12` here?
A: 93% (active)

Q: Which growth inhibition does the source give for `Cc1ccc(-c2ccc(Nc3c4ccccc4nc4ccccc34)cc2)cn1` here?
A: 86% (active)

Q: With `c1ccc2c(c1)NC(NC1Nc3ccccc3N1)N2` as the molecule, how does the growth inhibition read?
A: 16%

Q: For `OC(COc1cccc2ccccc12)CN1CCOCC1` (centres undefined), which growth inhibition is on record?
A: 27%

Q: With `CCC/C(Cl)=N\OC(=O)Nc1ccc(Br)cc1` as the molecule, how does the growth inhibition read?
A: 98% (active)

Q: With `COc1ccc(/C=C2\SC(=S)N(/C=C/c3nc4ccccc4[nH]c3=O)C2=O)cc1OC` as the molecule, how does the growth inhibition read?
A: 66%

Q: With `O=C(NNc1ccnc2cc(Cl)ccc12)/C(=C\c1ccccc1Cl)NC(=O)c1ccccc1` as the molecule, how does the growth inhibition read?
A: 20%

Q: For `CSC1=NNC(SC)=NN1`, which growth inhibition is on record?
A: 89% (active)

Q: Which growth inhibition does the source give for `Cc1c(C2=C(Br)C(=O)N(C)C2=O)c(=O)n(C)c(=O)n1C` here?
A: 45%

Q: With `NCCNc1ccc(NCCN)c2c1C(=O)c1c(O)ccc(O)c1C2=O` as the molecule, how does the growth inhibition read?
A: 87% (active)

Q: Which growth inhibition does the source give for `Cn1c(=O)c(-c2ccccc2)c(N=[N+]=[N-])c2ccccc21` here?
A: 87% (active)

Q: With `CCCCCCCCCCCCCCCCCCOCC(O)COP(=O)(O)OCC1OC(n2cc(F)c(=O)[nH]c2=O)CC1O` (centres undefined) as the molecule, how does the growth inhibition read?
A: 90% (active)

Q: Which growth inhibition does the source give for `CCS(=O)(=O)c1ccc(/C=C/C=N/NC(=S)NCC(C)C)cc1` here?
A: 3%

Q: Which growth inhibition does the source give for `CCC(=O)Oc1c(Cl)cc(Cl)c2ccccc12` here?
A: 0%

Q: With `COc1cc2c3c(cccc3c1)C(=O)N(CCN(C)C)C2=O` as the molecule, how does the growth inhibition read?
A: -19%

Q: With `CN(C)c1ccc(C(C#N)=C(C#N)C#N)cc1` as the molecule, how does the growth inhibition read?
A: 3%

Q: For `O=C(CCCN1CCC2(CC1)CC(=O)N(N1CCCCCC1)C2=O)c1ccc(F)cc1`, which growth inhibition is on record?
A: 40%

Q: For `O=C1C2C(C(=O)N1c1ccc(OCc3ccccc3)cc1)C1c3ccccc3C2C2CCCCN21` (centres undefined), which growth inhibition is on record?
A: 2%

Q: Which growth inhibition does the source give for `CCN(CC)CCC(=O)c1ccc(Oc2ccc(F)cc2)cc1` here?
A: 52%

Q: For `O=Nc1c(NO)ccc2nn(-c3ccccc3)nc12`, which growth inhibition is on record?
A: 98% (active)

Q: With `CC(=O)SCCC[Si](C)(C)CCCSC(C)=O` as the molecule, how does the growth inhibition read?
A: 3%

Q: Which growth inhibition does the source give for `O=C(O)C1CCCCC1c1c2ccc(=O)c(O)c-2oc2c(O)c(O)ccc12` (centres undefined) here?
A: 46%

Q: Which growth inhibition does the source give for `Cc1ccc(NN(NC(=O)OC(C)C)C(=O)OC(C)C)cc1` here?
A: 13%

Q: With `O=C1c2ccccc2C(=O)c2cc(CBr)ccc21` as the molecule, how does the growth inhibition read?
A: 32%

Q: For `Cc1c(C(Cc2ccccc2N(C)C(=O)/C=C\C(=O)O)c2c[nH]c3ccccc23)c2ccccc2n1C` (centres undefined), which growth inhibition is on record?
A: 2%

Q: For `CC(C)/C(Cl)=N\OC(=O)Nc1ccc(F)cc1`, which growth inhibition is on record?
A: 23%

Q: With `O=C1OC(=O)C2CCCC3CCCC1C32` (centres undefined) as the molecule, how does the growth inhibition read?
A: 95% (active)

Q: With `CCOC(=O)C(NC(=O)c1ccccc1)(N1CCN(c2cc3c(cc2F)c(=O)c(C(=O)O)cn3C2CC2)CC1)C(F)(F)F` (centres undefined) as the molecule, how does the growth inhibition read?
A: 2%

Q: With `COc1ccc(NC(=S)N/N=C(\c2ccccc2)c2ccccn2)cc1` as the molecule, how does the growth inhibition read?
A: 61%

Q: With `C=CCC1=C(C)C(OC(=O)/C=C/c2ccccc2)CC1=O` (centres undefined) as the molecule, how does the growth inhibition read?
A: 0%

Q: For `NNc1c(F)c(F)cc(F)c1F`, which growth inhibition is on record?
A: -20%

Q: For `COP(=O)(OC)/C(=C\C1=CN(C(c2ccccc2)(c2ccccc2)c2ccccc2)CN1)NC=O`, which growth inhibition is on record?
A: 68%

Q: With `COC(=O)c1cc(-c2ccc(C)cc2)[nH]c(=O)c1C#N` as the molecule, how does the growth inhibition read?
A: -1%
